We go through six compounds from PubChem BioAssay.

Assay [1] is described as follows: polyglutamine-triggered caspase-3 activation inhibitors, cell-based (AID 1583). As to conditions: polyglutamine-induced caspase-3 activation, cell assay; stronger effect = higher value;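 tested at 10 µM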.
The nature of assay [2]: suppressors of polyQ aggregation in yeast, 75Q-TubU reporter (AID 1593). Particulars: Yeast 75Q polyglutamine aggregation reporter.
The nature of assay [3]: rescue of polyQ-huntingtin neuronal dysfunction in worms, whole organism, C. elegans mechanosensory neurons, N-terminal huntingtin (AID 1599). As to conditions: touch response, stronger effect = higher value.
A short description of assay [4]: inhibitors of mitochondrial cytochrome c release, biochemical, purified mitochondria (AID 1603).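 Further: mouse liver mitochondria challenged with calcium chloride; signal normalized to the plate average as 100%.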 As to conditions: stronger effect = lower value.
A short description of assay [5]: inhibitors of polyQ protein aggregation (AID 1604). Particulars: polyglutamine-induced protein aggregation inhibition assay; stronger effect = higher value; tested at 2.5 µM.
The nature of assay [6]: enhancers of glutamate uptake in motor neurons, MN-1 cell line (AID 1612).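 Further: tested at 1 µM final; 0% = mean of DMSO vehicle wells on each plate; positive means more glutamate uptake than control and negative means less.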 As to conditions: MN-1 motor neuron cells, stronger effect = higher value.
A short description of assay [7]: reducers of polyQ inclusions in PC12 cells, cell-based, NGF-treated PC12, GFPQ80 (AID 1614).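 Further: lower means fewer inclusions and 0 means no inclusions at all.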 As to conditions: PC12 NGF-treated GFP-polyQ80 inclusion reduction.
Assay [8] is described as follows: suppressors of polyglutamine aggregation in yeast, 75Q-TubH (AID 1616). Particulars: S. cerevisiae 75Q-TubH polyglutamine aggregation suppression; stronger effect = higher value.
Assay [9] can be described thus: hESC survival regulators, cell-based (AID 493140; call rule not given here;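 further: cells exposed to compounds for four days before counting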). As to conditions: human embryonic stem cell survival screen; stronger effect = higher value.
Assay [10] is described as follows: liver-stage malaria parasite growth inhibition, primary screen, cell-based, HepG2, luciferase luminescence, HepG2 viability (AID 624349).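 Further: 100% = mean of DMSO negative control wells on the same plate.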 Particulars: P. berghei liver stage in HepG2, luciferase luminescence, concentration not given here; parasite load remaining: stronger effect = lower value; viability: measured here: HepG2 viability without parasites.
Assay [11] deals with 6-phosphogluconate dehydrogenase, decarboxylating (Homo sapiens) (UniProt P52209). Description: 6PGD enzyme inhibitors, primary screen, biochemical, human, recombinant enzyme, NADPH absorbance (AID 1159550;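 active means at least 20% inhibition of 6-phosphogluconate dehydrogenase activity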). Particulars: recombinant 6PGD, NADPH absorbance 341 nm; at 10 µM; stronger effect = higher value.
Chain of 6-phosphogluconate dehydrogenase, decarboxylating (Homo sapiens) (P52209 whole entry, looked up): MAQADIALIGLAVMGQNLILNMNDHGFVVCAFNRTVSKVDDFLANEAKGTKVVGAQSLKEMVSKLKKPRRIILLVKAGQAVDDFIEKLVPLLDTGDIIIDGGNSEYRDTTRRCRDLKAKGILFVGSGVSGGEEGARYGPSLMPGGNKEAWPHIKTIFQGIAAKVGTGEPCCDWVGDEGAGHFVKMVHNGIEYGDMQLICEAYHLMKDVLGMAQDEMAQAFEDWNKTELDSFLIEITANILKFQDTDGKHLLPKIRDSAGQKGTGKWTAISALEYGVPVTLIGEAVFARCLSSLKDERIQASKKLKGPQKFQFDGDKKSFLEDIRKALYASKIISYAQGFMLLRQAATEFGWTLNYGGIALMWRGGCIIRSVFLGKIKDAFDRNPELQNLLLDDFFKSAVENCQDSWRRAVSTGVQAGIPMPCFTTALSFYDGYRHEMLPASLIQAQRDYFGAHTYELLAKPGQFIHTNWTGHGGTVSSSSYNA
A short description of assay [12]: differential killing of epithelial or mesenchymal cells, primary screen, imaging, PC-3E GFP, TEM4-18 mCherry, co-culture (AID 1345086;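 active means compounds killing one labelled cell type while sparing the other, by normalised counts and ratio limits, not self-fluorescent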;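 on all read-outs here: cells exposed to compound for 72 h before imaging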;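 on red/green cell ratio (normalised): normalised mesenchymal count divided by normalised epithelial count so high means epithelial killing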). Particulars: imaging cell counts, at 1 µM; for red/green cell ratio (normalised): actives lie on both sides, counts scaled to control wells, 1 = unselective.
A short description of assay [13]: sensitizers of A549 cells to miR-34 induction, primary screen, imaging, A549 dox-inducible miR-34, nuclei and caspase counts (AID 1347080;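 active means compounds whose cell count with miR-34 switched on is under 0.7 times the count with it off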). Particulars: A549 miR-34 inducible, Hoechst nuclei count, 48 h.
Assay [14] concerns the target Mitogen-activated protein kinase 7 (Homo sapiens) (UniProt Q13164). Description: ERK5 transactivation activators in reporter cells, primary screen, cell-based, HTS (AID 1508626;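 active means luciferase signal above three times the same-plate solvent-only control wells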;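 further: luciferase driven by Gal4-ERK5 fusion binding five Gal4 sites before minimal TATA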). Particulars: HeLa Gal4-ERK5 transactivation, 18 h, at 5 µM, stronger effect = higher value.
In assay [15] the target is NAD(+) hydrolase SARM1 (Homo sapiens) (UniProt Q6SZW1). The experiment in a line: SARM1 TIR NADase inhibitors, cell lysate, NAD-Glo luminescence (AID 1508614;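 active means compound whose remaining NAD level is above about 45 nM, limit read from the data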). As to conditions: SAM-TIR HEK293T lysate NADase, at 1 µM, stronger effect = higher value.
Chain of NAD(+) hydrolase SARM1 (Homo sapiens) (Q6SZW1 whole entry, looked up): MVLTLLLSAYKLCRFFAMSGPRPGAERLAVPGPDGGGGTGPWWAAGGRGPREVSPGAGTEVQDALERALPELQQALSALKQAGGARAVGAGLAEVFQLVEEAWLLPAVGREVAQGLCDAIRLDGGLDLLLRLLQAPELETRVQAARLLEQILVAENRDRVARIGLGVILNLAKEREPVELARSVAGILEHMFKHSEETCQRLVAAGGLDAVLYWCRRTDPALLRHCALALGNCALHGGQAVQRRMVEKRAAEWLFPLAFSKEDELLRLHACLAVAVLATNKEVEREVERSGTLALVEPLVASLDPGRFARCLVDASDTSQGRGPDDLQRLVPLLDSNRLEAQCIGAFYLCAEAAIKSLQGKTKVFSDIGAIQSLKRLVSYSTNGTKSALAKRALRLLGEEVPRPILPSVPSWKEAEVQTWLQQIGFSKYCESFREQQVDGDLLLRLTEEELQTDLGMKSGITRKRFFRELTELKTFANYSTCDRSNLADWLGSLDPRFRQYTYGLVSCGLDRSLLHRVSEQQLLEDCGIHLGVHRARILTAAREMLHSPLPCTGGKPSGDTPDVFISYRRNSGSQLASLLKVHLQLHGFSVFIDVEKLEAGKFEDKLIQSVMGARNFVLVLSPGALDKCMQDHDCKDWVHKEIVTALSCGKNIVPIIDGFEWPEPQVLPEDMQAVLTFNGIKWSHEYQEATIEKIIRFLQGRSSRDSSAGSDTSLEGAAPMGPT
Assay [16] can be described thus: circadian clock period modulators, cell-based, LOPAC library, luminescence reporter (AID 2774; call rule not given here;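 further: values are relative to mean of DMSO wells on each plate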). Particulars: circadian reporter cells, at 7 µM, actives lie on both sides.
Assay [17] relates to Hepatitis C virus NS3 helicase. Description: HCV NS3 helicase inhibitors, primary screen, biochemical, fluorescence polarization, LOPAC1280 library (AID 687035; in the data active means inhibition above about 37%). As to conditions: Purified HCV NS3 helicase, Cy5-dT15 ssDNA binding fluorescence polarization; stronger effect = higher value; concentration not given here.
Assay [18] is described as follows: phospholipid biosynthesis inhibitors in animal cells, primary screen, cell-based, LOPAC library, screen 4 (AID 1347384; call rule not given here). Particulars: phospholipid biosynthesis inhibition screen, at 10 µM.
Assay [19] is described as follows: survival rescue of mitochondrial mutant cells in low glucose, primary screen, MELAS cybrids, Rieske KO mouse fibroblasts, CellTiter-Glo (AID 1508586;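 active means mean z-score across replicates of 1.96 or higher in either the MELAS or the Rieske mutant cell line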;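 further: z relative to plate mean and SD of compound and empty wells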). For orientation: ATP-based viability assays read luminescence as a measure of living cells.
Assay [20] is described as follows: viability rescue of complex I mutant cybrids, primary screen, cell-based, galactose medium, ATP luminescence (AID 1645843;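 active means z-score of at least 1.8 in each of two replicates, scored against plate mean and spread of sample wells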;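 further: positive z means more ATP and so rescue of galactose-driven cybrid death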). Particulars: complex I mutant cybrid cells, 72 h, stronger effect = higher value.
Where [21] appears, read: measured here: epithelial PC-3E GFP cell survival.
[22] abbreviates: measured here: mesenchymal TEM4-18 mCherry cell survival.
The mark [23] stands for this setting: stronger effect = lower value, cell number ratio, induced over uninduced.
Setting [24] is: measured here: relative caspase fold change +Dox/-Dox.
The mark [25] stands for this setting: measured here: total cells with miR-34 induction, stronger effect = lower value.
Setting [26] is: measured here: total cells without miR-34 induction.

Each structure is given as a SMILES string. “And” between values parts separate entries of the source, which are not always exact repeats. Equal values may be shown once. For some of these results: Potency and affinity values are given separately. The source made the active and inactive calls. Unless noted, no stated cut-off is given here; in the data, active means parasite load remaining mostly below about 12% (no sharp cut-off); inactive means mostly above about 10%.

Chain of Mitogen-activated protein kinase 7 (Homo sapiens) (Q13164 whole entry, looked up, the tested form may be a part): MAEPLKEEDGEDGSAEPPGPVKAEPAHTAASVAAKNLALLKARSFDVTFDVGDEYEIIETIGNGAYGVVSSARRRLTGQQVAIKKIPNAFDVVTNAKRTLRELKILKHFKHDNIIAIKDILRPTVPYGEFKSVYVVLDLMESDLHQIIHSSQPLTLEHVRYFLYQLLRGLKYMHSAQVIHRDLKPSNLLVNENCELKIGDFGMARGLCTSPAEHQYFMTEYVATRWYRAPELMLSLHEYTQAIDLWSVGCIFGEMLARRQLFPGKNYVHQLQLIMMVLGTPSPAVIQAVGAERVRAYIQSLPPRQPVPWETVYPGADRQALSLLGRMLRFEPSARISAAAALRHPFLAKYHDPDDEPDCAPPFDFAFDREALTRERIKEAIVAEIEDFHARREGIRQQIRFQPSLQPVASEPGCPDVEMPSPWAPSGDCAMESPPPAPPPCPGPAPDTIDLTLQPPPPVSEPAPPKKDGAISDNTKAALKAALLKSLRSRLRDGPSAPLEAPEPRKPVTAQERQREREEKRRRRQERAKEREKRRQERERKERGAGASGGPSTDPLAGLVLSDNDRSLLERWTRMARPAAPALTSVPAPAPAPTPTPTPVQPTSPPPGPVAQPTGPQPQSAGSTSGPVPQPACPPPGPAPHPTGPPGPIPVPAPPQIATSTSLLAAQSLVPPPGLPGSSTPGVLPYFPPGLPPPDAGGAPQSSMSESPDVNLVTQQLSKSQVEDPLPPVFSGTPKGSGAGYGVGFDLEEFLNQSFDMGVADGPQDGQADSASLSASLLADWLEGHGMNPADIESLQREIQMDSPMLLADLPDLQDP

With `COc1cc2ccc(=O)oc2cc1O`, the inhibition in assay [1] was -26.2%; in [11] it was -1.14% (inactive). The compound further came in with a score in [2] of 1.15. Besides, in assay [3], the rescue above control came to 11.4. For the same compound, in assay [4], the cytochrome c release ratio stood at 0.77. In addition, the inhibition of aggregation in assay [5] amounted to 0%. For the same compound, the glutamate uptake change in assay [6] worked out at 13.8%. The compound further returned an inclusion score in [7] of 2. The same compound showed an aggregation suppression score in [8] of 1.62. Besides, the survival in [9] was 12.4 (inactive). Further, the parasite load remaining in assay [10] was 104% (inactive) and 103% (inactive). The viability in assay [10] is 106% and 66.2%. The red/green cell ratio (normalised) in assay [12] is 1.11 (inactive). The normalised cell number in assay [12] (setting [21]) worked out at 0.86; in assay [12] (setting [22]), 0.96. Further, the fold change in [13] (setting [23]) is 0.946 (inactive); in [13] (setting [24]), 1.18. Besides, the results for the cell count in assay [13] (setting [25]) and in assay [13] (setting [26]) were 8620 and 9110, respectively. Also, in assay [14], the luciferase signal is 40 AU (inactive).
For the compound `CC(C)c1nc(N(C)S(C)(=O)=O)nc(-c2ccc(F)cc2)c1/C=C/[C@@H](O)C[C@@H](O)CC(=O)O`, the parasite load remaining in assay [10] was 73.5% (inactive) and 60.1% (inactive). The viability in assay [10] is 86.4% and 101%. Further, the inhibition in assay [11] is 1.44% (inactive). For the same compound, the red/green cell ratio (normalised) in assay [12] was 0.94 (inactive). Also, the normalised cell number turned out to be 1.08 in assay [12] (setting [21]) and 1.02 in assay [12] (setting [22]). For the same compound, the fold change is 0.858 (inactive) in assay [13] (setting [23]) and 2.33 in assay [13] (setting [24]). For the same compound, the cell count in [13] (setting [25]) is 12000; in [13] (setting [26]) it was 13900. For the same compound, the remaining NAD in [15] is 10 nM (inactive). The luciferase signal in assay [14] is 48 AU (inactive).
Turning to `CCCCC(=O)Oc1ccccc1C(=O)O`, the inhibition in assay [11] was 18.3% (inactive). The red/green cell ratio (normalised) in assay [12] was 0.89 (inactive). Further, the normalised cell number in assay [12] (setting [21]) worked out at 1.25; in assay [12] (setting [22]) it was 1.11. The values for the fold change in assay [13] (setting [23]) and in assay [13] (setting [24]) were 0.935 (inactive) and 0.938, respectively. In addition, the cell count in assay [13] (setting [25]) is 5290; in [13] (setting [26]), 5650. For the same compound, the luciferase signal in assay [14] was 56 AU (inactive).
In the case of `CC(C)Cn1c(=O)n(C)c(=O)c2[nH]cnc21`, the inhibition in [1] is 10.7%; in assay [17] it was -1% (inactive); in assay [11] it was -0.657% (inactive) and 4.73% (inactive). In assay [2], this compound registered a score of 1.18. Moreover, the rescue above control in assay [3] is -7.15. Also, in assay [4], the cytochrome c release ratio was 0.66. The same compound had an inhibition of aggregation in assay [5] of 80.3%. Also, the glutamate uptake change in assay [6] is 11.7%. Also, the inclusion score in assay [7] was determined as 2. Moreover, in [8], the aggregation suppression score amounted to 1.34. For the same compound, the period change in assay [16] was 0.065 h (inactive). For the same compound, in assay [10], the parasite load remaining is 31.6% (inactive). In addition, in assay [10], the viability is 71.5%. The red/green cell ratio (normalised) in assay [12] is 0.79 (inactive) and 0.82 (inactive). Moreover, the normalised cell number is 1.26 and 1.32 in assay [12] (setting [21]); 1 and 1.09 in [12] (setting [22]). Moreover, the compound was called inactive in assay [18]. For the same compound, the z-score in [19] (MELAS cybrid survival, CellTiter-Glo 48 h, stronger effect = higher value) was -0.413 (inactive) and 0.263 (inactive); in assay [19] (Rieske KO mouse fibroblast survival, CellTiter-Glo 72 h), 0.307 and 0.838; in assay [20] it was 0.71 (inactive) and -0.29 (inactive) and 0.67 (inactive). In assay [14], the luciferase signal is 504 AU (active).
Regarding `CC(=O)Nc1ccc(OC(=O)c2ccccc2O)cc1`, the inhibition in [1] was -0.86%; in [11], -12.6% (inactive). For the same compound, in [2], the score was determined as 0.55. For the same compound, the rescue above control in assay [3] was found to be 4.5. In addition, the cytochrome c release ratio in assay [4] worked out at 1.29. For the same compound, the inhibition of aggregation in [5] is 92.3%. The glutamate uptake change in assay [6] came out at 0.86%. Also, the inclusion score in assay [7] was 2. Moreover, in assay [8], the aggregation suppression score turned out to be 0.54. In addition, the parasite load remaining in assay [10] is 50.3% (inactive). Also, the viability in assay [10] stood at 71.4%. Besides, the red/green cell ratio (normalised) in assay [12] is 0.93 (inactive). The normalised cell number in assay [12] (setting [21]) worked out at 1.16; in assay [12] (setting [22]), 1.08. For the same compound, the remaining NAD in [15] is 10 nM (inactive). Further, the luciferase signal in assay [14] is 40 AU (inactive).
`CC1=C(/C=C/C(C)=C/C=C/C(C)=C/CO)C(C)(C)CCC1`: the inhibition was 25.6% in assay [1] and -7.77% (inactive) in [11]. In assay [2], this compound came in with a score of -0.82. In addition, in [3], the rescue above control was 28.1. Moreover, the cytochrome c release ratio in [4] turned out to be 1.19. The inhibition of aggregation in assay [5] turned out to be 88.9%. Besides, in assay [6], the glutamate uptake change was -6.81%. Moreover, the aggregation suppression score in assay [8] stood at 0.11. The parasite load remaining in assay [10] is 115% (inactive) and 48.9% (inactive). In addition, in assay [10], the viability is 69.5% and 99.6%. In addition, the red/green cell ratio (normalised) in [12] is 1.32 (inactive). Also, the normalised cell number in assay [12] (setting [21]) was 0.9; in assay [12] (setting [22]) it was 1.18. The fold change in assay [13] (setting [23]) is 0.915 (inactive); in assay [13] (setting [24]), 2.67. The cell count is 11800 in assay [13] (setting [25]) and 12800 in [13] (setting [26]). Besides, in assay [15], the remaining NAD was 10 nM (inactive). Moreover, the luciferase signal in [14] was 48 AU (inactive).

The term inhibition denotes the change of the read-out against control, counted positive when it falls. The viability is a read-out of living cells in per cent, often relative to untreated cells.
